# Reference: article PMC5540273 (PLoS ONE, 2017)
# Legend:
# Conditions in all cases: concentration: 1 μM, replicates: in singlicate; n = 1
# [1] = tested on: FLT3-autoinhibited
# [2] = tested on: FLT3
# [3] = tested on: FLT4
# [4] = tested on: FRK
# [5] = tested on: FYN
# [6] = tested on: GAK
# [7] = tested on: T1, GCN2(Kin.Dom.2,S808G)
# T1 construct: gene EIF2AK4
# [8] = tested on: GRK1
# [9] = tested on: T2, GRK2
# T2 construct: gene ADRBK1
# [10] = tested on: T3, GRK3
# T3 construct: gene ADRBK2
# [11] = tested on: GRK4
# [12] = tested on: GRK7
# [13] = tested on: GSK3A
# [14] = tested on: GSK3B
# [15] = tested on: T4, HASPIN
# T4 construct: gene GSG2
# [16] = tested on: HCK
# [17] = tested on: HIPK1
# [18] = tested on: HIPK2
# [19] = tested on: HIPK3
# [20] = tested on: HIPK4
# 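Also: KINOMEscan kinase panel screen.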
SMILES,%Inh [1] [%],%Inh [2] [%],%Inh [3] [%],%Inh [4] [%],%Inh [5] [%],%Inh [6] [%],%Inh [7] [%],%Inh [8] [%],%Inh [9] [%],%Inh [10] [%],%Inh [11] [%],%Inh [12] [%],%Inh [13] [%],%Inh [14] [%],%Inh [15] [%],%Inh [16] [%],%Inh [17] [%],%Inh [18] [%],%Inh [19] [%],%Inh [20] [%]
Cc1c2ccc(N(C)c3ccnc(Nc4cccc(S(N)(=O)=O)c4)n3)cc2nn1Cc1ccccc1.Cl.Cl [GW787226],29,98.5,99.9,65,75,0,62,0,0,0,21,0,0,0,0,91.7,23,0,0,0
COc1ccc(CNC(=O)NC2CCN(c3ccnc(Nc4ccc(OC)cc4)n3)C2)cc1 (centres unmarked) [GSK1379727],0,7,0,0,38,0,11,0,0,48,4,0,0,0,19,0,0,40,23,0
N#Cc1c(N2CCOCC2)sc(-c2ccn[nH]2)c1-c1ccc(Cl)cc1,12,0,0,0,0,0,0,15,0,25,0,26,0,0,6,28,26,16,28,0
Cn1ccc2ncnc(Oc3ccc(NC(=O)Nc4ccncc4)c(Cl)c3)c21,0,0,0,0,0,0,11,7,0,0,19,0,29,0,28,0,17,0,0,0
COc1cc2c(cc1OCCN1CCN(C)CC1)ncc1c3ccc(C#N)cc3[nH]c21,97.4,98.6,0,2,25,99.6,90.8,32,0,0,0,0,0,0,76,0,97.6,100,96,55
Cc1cccc(-c2nc(-c3ccc(S(C)(=O)=O)cc3)sc2-c2ccncc2)c1,2,14,8,0,0,5,0,0,0,3,0,31,0,3,0,11,8,0,15,4
COc1cc2c(cc1OC[C@@H](O)CO)ncc1c3ccc(C#N)cc3[nH]c21,90,97.5,7,0,0,98.9,82,16,13,0,73,5,0,0,91.2,4,94.4,98,94.2,47
